Read-out in test [1]: Macrophage colony-stimulating factor (MCSF), CSF1 (gene 1435)
Briefly: BSK_hDFCGF_MCSF: BioMAP Diversity Plus: hDFCGF Assay for Macrophage colony-stimulating factor (MCSF) Biomarker Activity (AID 2283060). The following applies: primary human foreskin fibroblasts; actives raise or lower the signal. The method, boiled down: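 Primary human foreskin fibroblasts dosed with chemical; 24 h later, M-CSF quantified by ELISA; curves fitted in both directions vs DMSO negative control.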

A short description of test [2]: BSK_hDFCGF_SRB: Viability Assessment in the BioMAP Diversity Plus: hDFCGF Assay (AID 2283061).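 Also: cells exposed to compound for 24 h before the read.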 The conditions noted are these: primary human foreskin fibroblasts. In a few lines:
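Readout is SRB absorbance at 560 nm, reflecting total protein in parallel cultures of human foreskin fibroblasts harvested 24 h after chemical dosing. Activity was fitted bidirectionally relative to DMSO.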

Read-out in test [3]: TIMP metallopeptidase inhibitor 1 (TIMP1), TIMP1 (gene 7076)
As to the kind of experiment: BSK_hDFCGF_TIMP1: BioMAP Diversity Plus: hDFCGF Assay for TIMP metallopeptidase inhibitor 1 (TIMP1) Biomarker Activity (AID 2283062). The conditions noted are these: primary human foreskin fibroblasts; actives raise or lower the signal. The method, boiled down:
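Human skin fibroblasts (primary), hDFCGF system; compound exposure 24 h; TIMP-1 by ELISA; bidirectional fit vs DMSO negative control; overt cytotoxicity by SRB in parallel wells.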

Read-out in test [4]: Monokine induced gamma interferon (MIG), CXCL9 (gene 4283)
Briefly: BSK_hDFCGF_MIG: BioMAP Diversity Plus: hDFCGF Assay for Monokine induced gamma interferon (MIG) Biomarker Activity (AID 2283063). The following applies: primary human foreskin fibroblasts; actives raise or lower the signal. The method, boiled down:
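Chemicals were added to primary human foreskin fibroblast cultures, which were sampled 24 h later. MIG levels were then quantified by ELISA and responses fitted in both directions relative to DMSO.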

Read-out in test [5]: Matrix Metallopeptidase 1 (MMP1), MMP1 (gene 4312)
As to the kind of experiment: BSK_hDFCGF_MMP1: BioMAP Diversity Plus: hDFCGF Assay for Matrix Metallopeptidase 1 (MMP1) Biomarker Activity (AID 2283064). The following applies: primary human foreskin fibroblasts; actives raise or lower the signal. In a few lines: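 Human foreskin fibroblasts exposed to chemical for 24 h; MMP1 detected by ELISA, with DMSO as baseline for bidirectional fitting.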

Read-out in test [6]: Vascular cell adhesion molecule 1 (VCAM1), VCAM1 (gene 7412)
As to the kind of experiment: BSK_hDFCGF_VCAM1: BioMAP Diversity Plus: hDFCGF Assay for Vascular cell adhesion molecule 1 (VCAM1) Biomarker Activity (AID 2283065). The conditions noted are these: primary human foreskin fibroblasts; actives raise or lower the signal. In a few lines:
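Human foreskin fibroblast primary cells, chemical exposure 24 h; VCAM-1 by ELISA; bidirectional fit, DMSO = negative control/baseline.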

Read-out in test [7]: Plasminogen activator inhibitor-1 (PAI1), SERPINE1 (gene 5054)
Briefly: BSK_hDFCGF_PAI1: BioMAP Diversity Plus: hDFCGF Assay for Plasminogen activator inhibitor-1 (PAI1) Biomarker Activity (AID 2283066). The conditions noted are these: primary human foreskin fibroblasts; actives raise or lower the signal. In a few lines: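 Fibroblasts from human foreskin were treated with test chemical. After 24 h, PAI-1 was measured by ELISA. Activity was fitted in both directions relative to DMSO.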

Read-out in test [8]: Intercellular Adhesion Molecule 1 (ICAM1), ICAM1 (gene 3383)
Briefly: BSK_KF3CT_ICAM1: BioMAP Diversity Plus: KF3CT Assay for Intercellular Adhesion Molecule 1 (ICAM1) Biomarker Activity (AID 2283067). The conditions noted are these: primary human keratinocytes with fibroblasts; actives raise or lower the signal. The method, boiled down:
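ICAM-1 levels are measured by ELISA 24 h after dosing a primary human co-culture of keratinocytes and foreskin fibroblasts. Activity in either direction is fitted relative to DMSO vehicle.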

Read-out in test [9]: Interferon-gamma inducible Protein 10 (IP10), CXCL10 (gene 3627)
As to the kind of experiment: BSK_KF3CT_IP10: BioMAP Diversity Plus: KF3CT Assay for Interferon-gamma inducible Protein 10 (IP10) Biomarker Activity (AID 2283068). The conditions noted are these: primary human keratinocytes with fibroblasts; actives raise or lower the signal. In a few lines: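 ELISA read-out of IP-10 after 24 h chemical dosing of human skin primary co-culture (keratinocytes, foreskin fibroblasts). Gain or loss of signal relative to DMSO, bidirectional curve fit.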

Test [10] in a line: BSK_KF3CT_SRB: Viability Assessment in the BioMAP Diversity Plus: KF3CT Assay (AID 2283069).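 Also: read 24 h after compound addition; fitted for both signal gain and loss against DMSO baseline.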 The following applies: primary human keratinocytes with fibroblasts. In a few lines: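 Overt cytotoxicity is assessed as total protein by sulforhodamine B staining in parallel human skin co-cultures at 24 h after dosing. DMSO serves as negative control and baseline.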
Read-out in test [11]: Interleukin-1 alpha (IL1a), IL1A (gene 3552)
Briefly: BSK_KF3CT_IL1a: BioMAP Diversity Plus: KF3CT Assay for Interleukin-1 alpha (IL1a) Biomarker Activity (AID 2283070). The conditions noted are these: primary human keratinocytes with fibroblasts; actives raise or lower the signal. In a few lines:
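Readout is IL-1a level by ELISA, compared bidirectionally with DMSO as baseline. Cells: human keratinocytes co-cultured with foreskin fibroblasts, harvested 24 h post-dose.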

Read-out in test [12]: TIMP metallopeptidase inhibitor 2 (TIMP2), TIMP2 (gene 7077)
Briefly: BSK_KF3CT_TIMP2: BioMAP Diversity Plus: KF3CT Assay for TIMP metallopeptidase inhibitor 2 (TIMP2) Biomarker Activity (AID 2283071). The conditions noted are these: primary human keratinocytes with fibroblasts; actives raise or lower the signal. The method, boiled down:
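Chemicals were dosed onto human skin primary co-cultures of keratinocytes and foreskin fibroblasts, and TIMP-2 was measured by ELISA after 24 hours. Activity in either direction was fitted relative to DMSO.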

Read-out in test [13]: Transforming growth factor beta 1 (TGFb1), TGFB1 (gene 7040)
As to the kind of experiment: BSK_KF3CT_TGFb1: BioMAP Diversity Plus: KF3CT Assay for Transforming growth factor beta 1 (TGFb1) Biomarker Activity (AID 2283072). The following applies: primary human keratinocytes with fibroblasts; actives raise or lower the signal. The method, boiled down:
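KF3CT co-culture (keratinocytes + fibroblasts), 24 h exposure → TGF-b1 ELISA → bidirectional fit, DMSO = baseline. Parallel SRB total-protein staining (0.1% SRB, 10% TCA fixation, 560 nm) for cytotoxicity.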

Read-out in test [14]: C-C motif chemokine 2 (Homo sapiens) (UniProt P13500)
Briefly: BSK_KF3CT_MCP1: BioMAP Diversity Plus: KF3CT Assay for Monocyte Chemoattractant Protein 1 (MCP1/CCL2) Biomarker Activity (AID 2283073). The following applies: primary human keratinocytes with fibroblasts; actives raise or lower the signal. The method, boiled down: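 ELISA readout of MCP-1 after 24 h chemical dosing of a human skin primary co-culture of keratinocytes and foreskin fibroblasts. Activity was fitted in both directions against DMSO.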

Read-out in test [15]: Matrix Metallopeptidase 9 (MMP9), MMP9 (gene 4318)
As to the kind of experiment: BSK_KF3CT_MMP9: BioMAP Diversity Plus: KF3CT Assay for Matrix Metallopeptidase 9 (MMP9) Biomarker Activity (AID 2283074). The conditions noted are these: primary human keratinocytes with fibroblasts; actives raise or lower the signal. The method, boiled down: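 Values come from bidirectional fitting relative to DMSO of MMP-9 levels, which were measured by ELISA. Measurements were taken 24 h after chemical dosing of a keratinocyte and foreskin fibroblast co-culture.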

Read-out in test [16]: urokinase plasminogen activator (uPA), PLAU (gene 5328)
Briefly: BSK_KF3CT_uPA: BioMAP Diversity Plus: KF3CT Assay for urokinase plasminogen activator (uPA) Biomarker Activity (AID 2283075). The following applies: primary human keratinocytes with fibroblasts; actives raise or lower the signal. In a few lines:
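Values derive from bidirectional fitting against DMSO controls. Keratinocyte/foreskin fibroblast co-cultures received chemical; 24 h later uPA was detected by ELISA, with SRB total-protein staining in parallel wells for overt cytotoxicity.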

Read-out in the next test: CD40, CD40 (gene 958)
Briefly: BSK_LPS_CD40: BioMAP Diversity Plus: LPS Assay for CD40 Biomarker Activity (AID 2283076). The following applies: primary human HUVEC with PBMC; actives raise or lower the signal. In a few lines: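 Cells were dosed, incubated 24 h, then assayed for CD40 by ELISA. Gain or loss of signal was analysed relative to DMSO controls. The culture paired human umbilical vein endothelium with peripheral blood mononuclear cells.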

Read-out in test [17]: E-selectin (Homo sapiens) (UniProt P16581)
As to the kind of experiment: BSK_LPS_Eselectin: BioMAP Diversity Plus: LPS Assay for Eselectin Biomarker Activity (AID 2283077). The following applies: primary human HUVEC with PBMC; actives raise or lower the signal. In a few lines:
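Primary human vascular co-culture (endothelium plus PBMC) was dosed with chemical, then E-selectin quantified by ELISA at 24 h. Endpoint values derive from bidirectional curve fitting relative to DMSO.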

Read-out in test [18]: Interleukin-8 (IL8), CXCL8 (gene 3576)
Briefly: BSK_LPS_IL8: BioMAP Diversity Plus: LPS Assay for Interleukin-8 (IL8) Biomarker Activity (AID 2283078). The conditions noted are these: primary human HUVEC with PBMC; actives raise or lower the signal. The method, boiled down: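 Readout is IL-8 by ELISA, taken 24 h after compounds were added to LPS-stimulated endothelial/PBMC co-cultures. Both increases and decreases relative to DMSO control were scored through bidirectional fitting.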

Test [19] can be described thus: BSK_LPS_SRB: Viability Assessment in the BioMAP Diversity Plus: LPS Assay (AID 2283079).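 Also: total protein by sulforhodamine B absorbance as a cytotoxicity measure; measured one day after compound addition; fitted in both directions against DMSO so loss or gain of signal counts.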 The conditions noted are these: primary human HUVEC with PBMC. The method, boiled down:
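Readout is SRB absorbance at 560 nm (0.1% stain, TCA-fixed parallel cultures) as a total-protein cytotoxicity measure. Cells: primary human umbilical vein endothelium plus peripheral blood mononuclear cells, 24 h after chemical exposure; DMSO served as baseline.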

Consider two compounds from PubChem BioAssay (EPA / NIEHS).

Where “and” joins values, the source holds several entries; their conditions need not be identical. Identical values can stand only once. The source holds several records for some structures; these can differ, active in one and inactive in another. Calls of active or inactive are those of the source. The calls were made as follows: active = hit-call score of the fitted dose curve at least 0.9, where 1 is the maximum; inactive = score below 0.9.

E-selectin (Homo sapiens), sequence (P16581 whole entry, looked up): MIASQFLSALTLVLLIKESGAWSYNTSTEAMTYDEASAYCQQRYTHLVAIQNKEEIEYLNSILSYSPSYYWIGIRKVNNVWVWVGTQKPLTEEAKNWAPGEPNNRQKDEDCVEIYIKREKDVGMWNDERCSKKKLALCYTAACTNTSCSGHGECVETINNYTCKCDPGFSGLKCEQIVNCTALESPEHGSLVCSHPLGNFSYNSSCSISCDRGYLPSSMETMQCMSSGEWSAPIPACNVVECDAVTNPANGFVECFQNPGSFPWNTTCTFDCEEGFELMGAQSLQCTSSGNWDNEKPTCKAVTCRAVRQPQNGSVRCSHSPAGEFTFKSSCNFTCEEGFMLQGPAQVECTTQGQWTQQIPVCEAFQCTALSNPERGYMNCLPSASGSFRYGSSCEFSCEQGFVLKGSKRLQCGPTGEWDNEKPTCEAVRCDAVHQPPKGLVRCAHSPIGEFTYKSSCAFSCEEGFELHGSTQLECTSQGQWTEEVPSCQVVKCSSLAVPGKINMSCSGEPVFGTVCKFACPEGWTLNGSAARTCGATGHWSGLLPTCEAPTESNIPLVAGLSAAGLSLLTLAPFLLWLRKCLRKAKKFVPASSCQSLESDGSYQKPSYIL

In the case of `O=C1NS(=O)(=O)c2ccccc21`, the outcome in [1], in [2], in [3], in test [4], in test [5] and in test [6] was inactive. Also, the outcome in test [7], in test [8], in [9], in [10], in [11] and in test [12] was inactive. Besides, the outcome in test [13] is “inactive”; in [14], “inactive”; in [15], “inactive”; in [16], “inactive”; with CD40, CD40 (gene 958), “inactive”; in test [17], “inactive”. Besides, the result in [18] and in test [19] was inactive.
As a reminder, the AC50 is the midpoint of the concentration-response curve, whichever way the signal moves. `O=P(O)(O)CCC(F)(F)C(F)(F)C(F)(F)C(F)(F)C(F)(F)C(F)(F)C(F)(F)C(F)(F)F`: the outcome in test [1], in [2], in test [3], in test [4], in test [5] and in [6] was inactive. Moreover, the outcome in test [8], in test [9], in test [10], in [11], in test [12] and in test [14] was inactive. Further, the outcome in test [15] is “inactive”; in test [16], “inactive”; in the test with CD40, CD40 (gene 958), “inactive”; in test [17], “inactive”; in [18], “inactive”; in test [19] it was “inactive”. Further, the AC50 was 0.615 µM (active) in [4]; 29.5 µM (active) and 18.4 µM (active) in [7]; 30 µM (active) with CD40, CD40 (gene 958); 35.3 µM (active) in test [19].
